Assay results reported in PubChem BioAssay AID1159580 (chemical genetic matrix, 2015).
Where “and” joins values, the source holds several entries; their conditions need not be identical. Identical values can stand only once. The whole screen tested about 5,500 compounds, of which about 2,000 (36%) were called active. Another 18% or so got no clear call; they are omitted. Rule as the data show it: active = normalized growth mostly below about 0.91 (no sharp cut-off); inconclusive = no clear call, values can overlap the other calls; inactive = mostly above about 0.92. The list shows a part of the results.

Test: chemical genetic growth profiling, strain panel (AID 1159580);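 also: tested at 20 µM; growth read once vehicle control cultures reached saturation at 30 °C; 1 = growth at the plate median or of vehicle wells; lower values mean less growth of the strain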
Details: S. cerevisiae deletion strains, growth OD

Measured: normalized growth

COc1cc(-c2coc3cc(OC)c(OC)c(OC)c3c2=O)cc(OC)c1OC
inactive: locus YAL013W, strain DEP1, stronger effect = lower value 0.994 | locus YAL021C, strain ccr4, stronger effect = lower value 1 | locus YAL026C, strain drs2, stronger effect = lower value 1.01 | locus YAL030W, strain snc1, stronger effect = lower value 1.01 | locus YBL061C, strain skt5, stronger effect = lower value 0.996 | locus YBR009C, strain hhf1, stronger effect = lower value 0.993 | locus YBR021W, strain FUR4, stronger effect = lower value 1.02 | locus YBR023C, strain chs3, stronger effect = lower value 0.991 | locus YBR171W, strain sec66, stronger effect = lower value 0.99 | locus YBR229C, strain ROT2, stronger effect = lower value 1 | locus YBR231C, strain swc5, stronger effect = lower value 0.969 | locus YBR279W, strain paf1, stronger effect = lower value 1.01 | locus YCL011C, strain gbp2, stronger effect = lower value 1 | locus YCL016C, strain dcc1, stronger effect = lower value 0.987 | locus YCL029C, strain bik1, stronger effect = lower value 0.973 | locus YCL061C, strain MRC1, stronger effect = lower value 1.01 | locus YCL069W, strain vba3, stronger effect = lower value 1.01 | locus YCR088W, strain abp1, stronger effect = lower value 1.01 | locus YDL005C, strain med2, stronger effect = lower value 0.996 | locus YDL035C, strain GPR1, stronger effect = lower value 1.03 | locus YDL040C, strain nat1, stronger effect = lower value 0.995 | locus YDL074C, strain BRE1, stronger effect = lower value 1.02 | locus YDL101C, strain DUN1, stronger effect = lower value 0.981 | locus YDL185W, strain tfp1, stronger effect = lower value 0.968 | locus YDL192W, strain arf1, stronger effect = lower value 1.03 | locus YDR001C, strain nth1, stronger effect = lower value 0.999 | locus YDR069C, strain doa4, stronger effect = lower value 1.01 | locus YDR101C, strain arx1, stronger effect = lower value 1.06 | locus YDR137W, strain rgp1, stronger effect = lower value 1.01 | locus YDR159W, strain sac3, stronger effect = lower value 0.947 | locus YDR162C, strain NBP2, stronger effect = lower value 1.03 | locus YDR195W, strain ref2 0.963 | locus YDR297W, strain sur2, stronger effect = lower value 1.01 | locus YDR318W, strain mcm21, stronger effect = lower value 0.993 | locus YDR334W, strain swr1, stronger effect = lower value 0.994 | locus YDR335W, strain msn5, stronger effect = lower value 1 | locus YDR388W, stronger effect = lower value 0.985 | locus YDR392W, strain spt3, stronger effect = lower value 0.888 | locus YDR502C, strain sam2, stronger effect = lower value 0.985 | locus YEL003W, strain gim4, stronger effect = lower value 0.992 | locus YEL037C, strain rad23, stronger effect = lower value 1 | locus YEL061C, strain CIN8 (second series), stronger effect = lower value 1 | locus YEL061C, strain CIN8, stronger effect = lower value 0.994 | locus YER015W, strain faa2, stronger effect = lower value 1 | locus YER016W, strain bim1, stronger effect = lower value 0.999 | locus YER110C, stronger effect = lower value 0.968 | locus YER111C, strain swi4, stronger effect = lower value 0.989 | locus YER155C, strain BEM2 (second series), stronger effect = lower value 0.968 | locus YER155C, strain BEM2, stronger effect = lower value 0.984 | locus YER167W, strain BCK2, stronger effect = lower value 1 | locus YFR010W, strain ubp6, stronger effect = lower value 0.996 | locus YGL078C, strain dbp3, stronger effect = lower value 0.975 | locus YGL086W, strain mad1, stronger effect = lower value 1.01 | locus YGL167C, strain pmr1, stronger effect = lower value 1 | locus YGL173C, strain kem1, stronger effect = lower value 1 | locus YGL227W, strain vid30, stronger effect = lower value 0.99 | locus YGL240W, strain doc1, stronger effect = lower value 0.987 | locus YGL248W, strain PDE1, stronger effect = lower value 0.965 | locus YGL253W, strain hxk2, stronger effect = lower value 0.996 | locus YGR135W, strain pre9, stronger effect = lower value 0.952 | locus YGR252W, strain gcn5, stronger effect = lower value 1.01 | locus YHR013C, strain ard1, stronger effect = lower value 0.996 | locus YHR027C, strain rpn1, stronger effect = lower value 0.997 | locus YHR030C, strain SLT2, stronger effect = lower value 0.997 and 1.06 | locus YHR079C, strain IRE1 (second series), stronger effect = lower value 0.992 | locus YHR079C, strain IRE1, stronger effect = lower value 1.02 | locus YHR094C, strain hxt1, stronger effect = lower value 1 | locus YHR129C, strain ARP1, stronger effect = lower value 0.996 | locus YHR142W, strain chs7, stronger effect = lower value 0.994 | locus YHR200W, strain rpn10, stronger effect = lower value 1.01 | locus YIL066C, strain RNR3, stronger effect = lower value 1 | locus YIL073C, strain SPO22, stronger effect = lower value 0.921 | locus YIL125W, strain kgd1, stronger effect = lower value 1.01 | locus YIR030C, strain dcg1, stronger effect = lower value 0.989 | locus YJL092W, strain hpr5, stronger effect = lower value 1.01 | locus YJL095W, strain BCK1 (second series), stronger effect = lower value 1 | locus YJL095W, strain BCK1, stronger effect = lower value 0.986 and 1.07 | locus YJL115W, strain asf1, stronger effect = lower value 1 | locus YJL129C, strain trk1, stronger effect = lower value 0.988 | locus YJL134W, strain LCB3, stronger effect = lower value 1 | locus YJL154C, strain vps35, stronger effect = lower value 0.99 | locus YJL164C, strain tpk1, stronger effect = lower value 1 | locus YJL166W, strain qcr8, stronger effect = lower value 0.999 | locus YJL168C, strain set2, stronger effect = lower value 0.993 | locus YJL187C, strain SWE1 (second series), stronger effect = lower value 0.968 | locus YJR043C, strain POL32, stronger effect = lower value 1.04
